{
  "source": "ChEMBL document CHEMBL3988442",
  "about": "“University of Dundee, Small-Polar-MMV Screening Library” (2021)",
  "note": "Among all 48,000 compounds or so, about 13,000 (27%) showed an effect of 50% or more. Some of the results follow.",
  "data": [
    {"system": "Wolbachia pipientis", "assay": "Anti-Wolbachia Cell-Based Screen", "assay_type": "functional", "parameters": "scale not given: in the data most compounds retested in dose-response had high values", "conditions": "5 µM", "units": {"Percent Effect": "%"}, "values": [
      {"molecule": "Cc1ccc(C(=O)N2CCCC(Nc3ccc(F)cc3)C2)cc1", "note": "(stereo unspecified)", "Percent Effect": -37.46},
      {"molecule": "O=C(Nc1ccc(F)cc1)C1CNCCN1C(=O)CC1CCCCC1", "note": "(stereo unspecified)", "Percent Effect": -14.62},
      {"molecule": "CC(C)C1=NOC(c2nc(-c3cccc(Cl)c3)no2)C1", "note": "(stereo unspecified)", "Percent Effect": -9.721},
      {"molecule": "O=C(Nc1cc[nH]n1)c1ccc(COCC(F)(F)F)cc1", "Percent Effect": 87.88},
      {"molecule": "CCN1CC[C@@]2(C(=O)N3CCCC3)CCN(S(C)(=O)=O)CC[C@@H]12.O=C(O)C(F)(F)F", "Percent Effect": -22.27},
      {"molecule": "CC(Cn1cncn1)NCCN1CCc2ccccc2C1", "note": "(stereo unspecified)", "Percent Effect": 12.32},
      {"molecule": "Cc1cc(C(=O)N2CC[C@@H]3CO[C@@H](CN4CCCC4)[C@@H]3C2)no1", "Percent Effect": -4.858},
      {"molecule": "CN(Cc1nnc(C2CC2)n1C)C1CCN(CCS(C)(=O)=O)C1", "note": "(stereo unspecified)", "Percent Effect": -20.16},
      {"molecule": "O=C1CCC2(CCN(CCSc3ccccc3)CC2)CN1CCCO", "Percent Effect": -17.17},
      {"molecule": "CC(C)CCN(C)C(=O)c1cc(CN2CCC(O)CC2)on1", "Percent Effect": -4.489},
      {"molecule": "COc1cc(C2CC(=O)NCc3nc4sccn4c32)cc(OC)c1O", "note": "(stereo unspecified)", "Percent Effect": -15.83},
      {"molecule": "CCN(Cc1nnnn1C1CC1)c1cc(C)ccc1C", "Percent Effect": -3.19},
      {"molecule": "CC(=O)N1CCN(Cc2ccc(C)o2)CC2(CC(=O)N(C)C2)C1.O=C(O)C(F)(F)F", "note": "(stereo unspecified)", "Percent Effect": 88.46},
      {"molecule": "Cc1csc(C2CCCCN2C(=O)CCCn2cncn2)n1", "note": "(stereo unspecified)", "Percent Effect": -9.865},
      {"molecule": "CCOc1cccc(COC(=O)c2cc(C)on2)n1", "Percent Effect": 106.6},
      {"molecule": "CC(CCc1cccc(F)c1)NC(=O)NCc1ncnn1C", "note": "(stereo unspecified)", "Percent Effect": -8.39},
      {"molecule": "CC(C)CNC(=O)c1ccc(NC(=O)NC(C)(C)CO)cc1Cl", "Percent Effect": -9.16},
      {"molecule": "CC(C)n1cc(C(=O)NC2CCS(=O)(=O)C2)c2ccccc2c1=O", "note": "(stereo unspecified)", "Percent Effect": 104.9},
      {"molecule": "CC(C)Oc1ncc(C(=O)N2CCC(CC(N)=O)CC2)cc1Cl", "Percent Effect": -16.32},
      {"molecule": "O=C(NC1CCCc2nc(N3CCCCC3)ncc21)C1CCCC1", "note": "(stereo unspecified)", "Percent Effect": 90.75},
      {"molecule": "NCC1Cc2cc(Oc3cc(F)c(CN4CCCC4)c(F)c3)ccc2O1", "note": "(stereo unspecified)", "Percent Effect": -5.798},
      {"molecule": "CCSCCNc1cc(C)nc2c(C)c(C)nn12", "Percent Effect": 76.05},
      {"molecule": "OC1CCN(c2nc(-c3ccccc3)no2)CC1", "Percent Effect": -0.7688},
      {"molecule": "CC(=O)Nc1ccc(F)c(S(=O)(=O)NC(C)(C)C)c1", "Percent Effect": -3.757},
      {"molecule": "CSCc1cccc(C(=O)N2CCN(CC(C)O)CC2)c1", "note": "(stereo unspecified)", "Percent Effect": -7.975},
      {"molecule": "Cc1cccc(CN(Cc2ccccn2)Cc2ncc(C(C)(C)C)o2)c1", "Percent Effect": -46.43},
      {"molecule": "Cc1cc(NS(=O)(=O)c2ccc(C(=O)O)cc2F)ccc1F", "Percent Effect": 102.3},
      {"molecule": "O=C(c1c(F)cccc1Br)N1CCCOCC1", "Percent Effect": -0.116},
      {"molecule": "COc1cc(Oc2ccc(C(F)(F)F)cn2)ccc1CN1CCCC1", "Percent Effect": 2.757},
      {"molecule": "Cn1cc(C(O)CNC(=O)Nc2cc(F)ccc2-n2cccn2)cn1", "note": "(stereo unspecified)", "Percent Effect": -4.933},
      {"molecule": "Cc1ccc2c(c1)N(C(=O)c1cc[nH]c(=O)c1)CC(C)O2", "note": "(stereo unspecified)", "Percent Effect": 102.6},
      {"molecule": "CCC(O)CN1CCN(C(=O)c2cccn2Cc2ccccc2)CC1", "note": "(stereo unspecified)", "Percent Effect": -11.52},
      {"molecule": "CN(C)C(CNC(=O)NCc1ccco1)c1cccs1", "note": "(stereo unspecified)", "Percent Effect": 6.587},
      {"molecule": "Cc1ccc(-c2c[nH]c([C@@H]3COCCN3Cc3cccnc3)n2)cc1", "Percent Effect": -11},
      {"molecule": "FC1(F)CCN(Cc2ccccn2)CC12CCN(c1ncccn1)C2.O=C(O)C(F)(F)F", "note": "(stereo unspecified)", "Percent Effect": 99.55},
      {"molecule": "CC(C)N(C)Cc1nnc2n1CCCN(C(=O)c1ccco1)C2", "Percent Effect": 10.89},
      {"molecule": "COc1cccc([C@H]2CN(CCCS(=O)(=O)N(C)C)C[C@@H]2N)c1", "Percent Effect": -12.77},
      {"molecule": "O=C(Cn1cnnn1)NCC1(O)CCCc2ccccc21", "note": "(stereo unspecified)", "Percent Effect": -5.769},
      {"molecule": "CCC(=O)N1CCC2(CCC(N3CCCC3)c3ccccc32)CC1.O=C(O)C(F)(F)F", "note": "(stereo unspecified)", "Percent Effect": 3.41},
      {"molecule": "Cc1cc(C(=O)NCC(O)CN2CCCC2=O)ccc1F", "note": "(stereo unspecified)", "Percent Effect": -5.14},
      {"molecule": "CN(CCN1CCOCC1)C(=O)CCCOCCc1ccccc1", "Percent Effect": 6.061},
      {"molecule": "CNC(=O)[C@H]1C[C@@H]2CN(C(=O)c3ccccn3)C[C@@H]2N1S(C)(=O)=O.O=C(O)C(F)(F)F", "Percent Effect": 96.47},
      {"molecule": "CCOc1ccnc(N2CCN(C(=O)CCc3ccncc3)CC2)n1", "Percent Effect": -7.253},
      {"molecule": "Cc1ccc2nc(CN3CCC(O)(Cn4ccnc4)CC3)cc(O)c2c1", "Percent Effect": -4.196},
      {"molecule": "CN(C)c1ccc(C(=O)N2CCCC2c2cnn(C)c2)cn1", "note": "(stereo unspecified)", "Percent Effect": 96.67},
      {"molecule": "O=C(NCC(c1cccs1)N1CCOCC1)c1ccc(F)cc1Cl", "note": "(stereo unspecified)", "Percent Effect": -4.405},
      {"molecule": "COC(=O)CN1N=C(C(=O)N2CCCC2)S(=O)(=O)c2ccccc21", "Percent Effect": 18.69},
      {"molecule": "COC(=O)C(NC(=O)c1ccc(N(C)C)nc1)c1ccccc1", "note": "(stereo unspecified)", "Percent Effect": 15.6},
      {"molecule": "CSCc1ccc(CNC2CCCN(c3ccc(C)nn3)C2)o1", "note": "(stereo unspecified)", "Percent Effect": 95.39},
      {"molecule": "CNC(=O)c1ccc2c(OC)n(C)nc2c1", "Percent Effect": 2.989},
      {"molecule": "O=S1(=O)c2cccnc2OC(Cc2ccccc2)CN1CC1CC1", "note": "(stereo unspecified)", "Percent Effect": 92.92},
      {"molecule": "Cc1cc(N2CCC(O)CC2)nc(C)n1", "Percent Effect": 10.82},
      {"molecule": "CN(C)c1cccc(C(=O)NCC(O)c2cccs2)c1", "note": "(stereo unspecified)", "Percent Effect": -6.039},
      {"molecule": "COCCN1CC2(CCC1=O)CCN(Cc1cc(F)ccc1Cl)CC2", "Percent Effect": 8.376},
      {"molecule": "Cc1cc(=O)n2ncnc2n1CC(O)c1ccc(F)cc1F", "note": "(stereo unspecified)", "Percent Effect": -38.21},
      {"molecule": "CN1CCC(NC(=O)Nc2ccc(F)c(-n3cccc3)c2)C1=O", "note": "(stereo unspecified)", "Percent Effect": 0.2161},
      {"molecule": "CC(C)COC(=O)N1CC(=O)N(Cc2ccc(Cl)cc2)CC(O)C1", "note": "(stereo unspecified)", "Percent Effect": 87.43},
      {"molecule": "COc1cccc(OCC2CCCN(C(=O)c3ccc(N)nc3)C2)c1", "note": "(stereo unspecified)", "Percent Effect": -26.62},
      {"molecule": "CN(C)[C@H]1CCCCN(Cc2cnc(NCc3ccccc3)nc2)C1", "Percent Effect": -3.217},
      {"molecule": "CCNC(=O)C1CCN(Cc2ccc(C(=O)Nc3nnc(C)s3)cc2)C1", "note": "(stereo unspecified)", "Percent Effect": 100.1},
      {"molecule": "CN(CCc1cn[nH]c1)C(=O)C1CC(=O)N(Cc2cccnc2)C1", "note": "(stereo unspecified)", "Percent Effect": 1.356},
      {"molecule": "O=S(=O)(Cc1ccccc1)NC[C@H]1Cn2ccnc2CO1", "Percent Effect": -7.74},
      {"molecule": "Cc1cc(C(=O)NCCc2nc3c(s2)CCCC3)n(C)n1", "Percent Effect": 113.4},
      {"molecule": "CC(=O)N1CCCN(C(=O)c2ccn(-c3cccc(Cl)c3)n2)CC1", "Percent Effect": 4.023},
      {"molecule": "CCc1oc(C(=O)N2CC[C@H]3CC[C@@H](C2)N3)cc1CN(CC)CC", "Percent Effect": 112},
      {"molecule": "CSCCC(=O)N1CCCC(c2nccn2Cc2ccncc2)C1", "note": "(stereo unspecified)", "Percent Effect": -15.94}
    ]}
  ]
}
